Data published in PubChem BioAssay (NCI).
Compounds without any hit were thinned out: in the full panel of roughly 83,000, 20% have a hit.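 96-well plates, one dose, 48 hours. Percent growth reported; active if below 10.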 A number with no mark means an inactive call. Activity calls are given as the source filed them.

The compounds below were run on OVCAR-8 ovarian (assay: NCI-60 one-dose screen, 48 h (100 = growth as untreated, 0 = no growth, -100 = all killed)). Conditions: 10 µM unless noted.
Protocol: Growth inhibition of the OVCAR-8 human tumor cell line is measured as a screen for anti-cancer activity. Cells are grown in 96 well plates and exposed to the test compound for 48 hours. Compounds are tested at a single concentration, which is 10^-5 M for most compounds. The reported endpoint is percent growth (GI% or GIPRCNT), where numbers from 0 - 100% represent growth inhibition, and numbers from -100% - 0 represent cell death. For example, a value of 40 represents 60% growth inhibition. A value of 0 means no net growth occurred over the course of the experiment. A value of -40 indicates 40% of cells at the beginning of the experiment died by the end of the experiment. A value of -100 means all cells are dead at the end of the experiment.
NCI-60 Human Tumor Cell Lines Screen was performed using the standard one-dose NCI protocol, which is described in more detail at https://dtp.cancer.gov/discovery_development/nci-60/default.htm.
Compounds with GIPRCNT values below 10 were considered active. Activity score was based on GIPRCNT using the following formula: […]
Score is 0 for GIPRCNT values of 100 or above, 50 for GIPRCNT values of 0, and 100 for GIPRCNT values of -100.

SMILES	growth
[2H]C([2H])([2H])Oc1ccc(/C=C/C(=O)/C=C(O)/C=C/c2ccc(OC([2H])([2H])[2H])c(OC([2H])([2H])[2H])c2)cc1OC([2H])([2H])[2H]	21.8%
Cc1c(C)c2c(c(C)c1OC(=O)CCC(=O)[O-])CCC(C)(CCCCCCCCCCC[P+](c1ccccc1)(c1ccccc1)c1ccccc1)O2 (stereo not given)	3.73% (active)
CC1=NC(=S)NC(c2ccccc2)/C1=C1/CC(c2ccccc2O)NN1 (stereo not given)	96.6%
Cc1nc2sc(C(=O)Nc3ccccc3)c(N)c2cc1C(O)c1ccccc1 (stereo not given)	19.2%
CC(C)(C)n1cc(-c2ccnc(NCCNS(=O)(=O)c3cccc4ccccc34)c2)c(-c2cccc(O)c2)n1	65.9%
Nc1nc(N)c2c(n1)NC(c1ccc3c(c1)OCO3)CC(c1cccc(Nc3ccncc3)c1)=N2 (stereo not given)	83.8%
CC1=C(C(=O)c2ccccc2)C(c2ccc3c(c2)OCO3)NC(=S)N1 (stereo not given)	46.7%
Cc1ccc(-c2nn(CC(=O)N3CCOCC3)c(N)c2C#N)cc1	99.8%
CNC1=C([N+](=O)[O-])C(c2ccc(OC)cc2)C(C#N)=C(c2ccc[nH]2)O1 (stereo not given)	99.8%
Cc1ccc(S(=O)(=O)c2nc(-c3ccccc3)oc2S(C)=O)cc1 (stereo not given)	2.01% (active)
Cc1ccc2c(c1)CC(O)CC1C(=O)N(CCO)CC(=O)N21 (stereo not given)	101%
COc1cc2c(c(OC)c1OC)C(=O)CC(c1cccc(C(=O)Nc3ccc(Br)cc3)c1)O2 (stereo not given)	47.1%
Cc1ccc(Nc2nc(N)nc(N)c2N=O)cc1Cl	95.8%
O=C(Nc1ncc(Cc2cc(C(F)(F)F)ccc2Cl)s1)C(=S)N1CCOCC1	95.2%
CCOC(=O)CC1CSC(N/N=C(/C)c2cccc(C(F)(F)F)c2)=N1 (stereo not given)	102%
Cc1ccc(Nc2oc(-c3ccccc3)nc2[P+](c2ccccc2)(c2ccccc2)c2ccccc2)cc1	-27.3% (active)
C=CN(C(=O)N1CCN(c2cc3c(cc2F)c(=O)c(C(=O)O)cn3C2CC2)CC1)c1nc(-c2ccc(C)cc2)cs1	14.1%
Cc1c(N2CCCCC2)[nH]c2ccccc12	105%
O=C(Oc1ccccc1)c1cc(O)c(O)c(O)c1	71.4%
COC1CC(O)C2=C(CC3C(/C(C)=C\CC=C(C)C)CCC3(C)O2)C1=O (stereo not given)	99.9%

SMILES	growth
COc1c(O[C@@H]2OC(CO)[C@H](O)[C@H](O)C2O)cc2oc3cc(O)c(CC=C(C)C)c(O)c3c(=O)c2c1CC=C(C)C (stereo not given in full)	87.3%
Cc1oc2ccc(O)c(CN3CCCCCC3)c2c1C(=O)Nc1ccc(C(F)(F)F)cc1	66.3%
C#Cc1c(I)n(C2OC(CO[Si](C)(C)C(C)(C)C)C3OC(C)(C)OC32)c(=O)[nH]c1=O (stereo not given)	97.8%
C=CCn1c(SCC(=O)Nc2ccc(C(=O)/C=C/c3ccc(Cl)cc3)cc2)nnc1-c1ccccc1	102%
COc1ccc(-c2csc(NC(=O)CSc3nc(C)cc(=O)[nH]3)n2)cc1	102%
Cc1ccc(C2=Nc3c(N)nc(N)nc3NC(c3cccc(Nc4ccnc5cc(C(F)(F)F)ccc45)c3)C2)cc1 (stereo not given)	36.2%
CCOC(=O)CC1CSC(N/N=C/c2ccc(O)cc2)=N1 (stereo not given)	103%
COC1=C(OC)C(=O)C(CCCCCCCCCCO)=C(C)C1=O	49.4%
COc1cccc(C2C(C#N)=C(N)Oc3c2ccc2ccccc32)c1 (stereo not given)	21.4%
CCOC(=O)C1=CCC(n2cc(F)c(=O)[nH]c2=O)O1 (stereo not given)	97%
COc1ccc(/C=C/C(=O)c2ccc(-n3cc(CN4CCN(c5cc6c(cc5F)c(=O)c(C(=O)O)cn6C5CC5)CC4)nn3)cc2)cc1	67.4%
C[C@@H]1N=C(c2ccc(Cl)cc2Cl)Nc2nc3ccccn3c2C1=O	68.1%
CC(C)n1nc(-c2ccc3oc(N)nc3c2)c2c(N)ncnc21	-17.5% (active)
CC(=O)Oc1ccccc1C(=O)N(Cc1ccc2c(Cl)cc(Cl)c(O)c2n1)c1ccccc1	34.9%
COc1ccc(Nc2nccc(Nc3ccc4[nH]ncc4c3)n2)cc1	9.36% (active)
Nc1ncnc2c1N=C(c1ccc([N+](=O)[O-])cc1)CC(c1ccc3c(c1)OCO3)N2 (stereo not given)	89.6%
CC1=C([Se]CC(OC(=O)[C@@H](CO)NC(=O)OC(C)(C)C)C(=O)NCCCCCC(=O)OCc2ccccc2)C(=O)c2ccccc2C1=O (stereo not given in full)	-82.4% (active)
C=C(CNCCO)[C@@H]1CC[C@]2(CO)CC[C@]3(C)[C@H](CC[C@@H]4[C@@]5(C)CCC(NCCO)C(C)(C)[C@@H]5CC[C@]43C)[C@@H]12 (stereo not given in full)	75.8%
Cc1c2ccncc2c(C)c2c1c1ccccc1n2CCCCCC(=O)O	79.5%
CC(=O)Cc1nsc(NC(=O)c2cc(-c3cc(Cl)ccc3Cl)oc2C)n1	102%
